For assay [1], the target named is RAC-alpha serine/threonine-protein kinase (Homo sapiens) (UniProt P31749). The settings on record: at 0.1 µM.
For assay [2] the target is unchanged. The settings on record: at 1 µM.
The target in assay [3] is RAC-beta serine/threonine-protein kinase (Homo sapiens) (UniProt P31751). The settings on record: at 0.1 µM.
The target is the same in assay [4]. The settings on record: at 1 µM.
The target of assay [5] is RAC-gamma serine/threonine-protein kinase (Homo sapiens) (UniProt Q9Y243). The following applies: at 0.1 µM.
Chain of RAC-gamma serine/threonine-protein kinase (Homo sapiens) (Q9Y243 whole entry): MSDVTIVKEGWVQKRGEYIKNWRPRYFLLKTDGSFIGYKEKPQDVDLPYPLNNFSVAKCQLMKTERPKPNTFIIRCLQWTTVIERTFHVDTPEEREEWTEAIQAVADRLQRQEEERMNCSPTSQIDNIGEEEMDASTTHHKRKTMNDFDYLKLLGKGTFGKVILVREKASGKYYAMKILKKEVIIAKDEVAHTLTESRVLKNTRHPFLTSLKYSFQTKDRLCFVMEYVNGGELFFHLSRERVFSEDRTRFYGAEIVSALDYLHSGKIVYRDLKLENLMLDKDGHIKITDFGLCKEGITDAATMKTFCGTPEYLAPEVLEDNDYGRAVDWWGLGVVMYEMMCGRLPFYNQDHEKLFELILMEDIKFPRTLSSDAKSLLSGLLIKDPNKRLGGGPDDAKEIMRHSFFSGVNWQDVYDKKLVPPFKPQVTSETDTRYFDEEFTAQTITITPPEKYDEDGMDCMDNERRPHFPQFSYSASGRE
Assay [6] shares this target. The settings on record: at 1 µM.
Assay [7] concerns the target G protein-coupled receptor kinase 6 (Homo sapiens) (UniProt P43250). The settings on record: at 0.1 µM.
For assay [8] the target is unchanged. The settings on record: at 1 µM.
Assay [9] concerns the target T1, Rhodopsin kinase GRK7 (Homo sapiens) (UniProt Q8WTQ7).
T1 sequence (whole entry): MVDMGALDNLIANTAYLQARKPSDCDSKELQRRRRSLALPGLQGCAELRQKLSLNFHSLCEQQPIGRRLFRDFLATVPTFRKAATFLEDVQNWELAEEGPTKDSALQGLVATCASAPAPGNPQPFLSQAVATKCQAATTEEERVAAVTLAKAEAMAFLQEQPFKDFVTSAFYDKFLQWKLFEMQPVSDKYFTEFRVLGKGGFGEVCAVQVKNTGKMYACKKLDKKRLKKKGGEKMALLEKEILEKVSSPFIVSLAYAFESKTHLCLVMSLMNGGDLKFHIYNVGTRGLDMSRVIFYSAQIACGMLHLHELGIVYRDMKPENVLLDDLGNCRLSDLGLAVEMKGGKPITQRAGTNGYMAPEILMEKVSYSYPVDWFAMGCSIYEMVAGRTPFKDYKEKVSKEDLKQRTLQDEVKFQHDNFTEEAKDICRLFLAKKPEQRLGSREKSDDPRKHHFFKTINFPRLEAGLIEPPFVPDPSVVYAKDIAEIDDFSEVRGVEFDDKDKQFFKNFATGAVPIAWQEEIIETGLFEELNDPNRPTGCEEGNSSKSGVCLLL
The following applies: at 0.1 µM.

Assay [10] has as its target T1, Rhodopsin kinase GRK7 (Homo sapiens). The settings on record: at 1 µM.
Assay [11] concerns the target Serine/threonine-protein kinase MRCK alpha (Homo sapiens) (UniProt Q5VT25). The settings on record: at 0.1 µM.
The target is the same in assay [12]. The following applies: at 1 µM.
Assay [13] has as its target Serine/threonine-protein kinase MRCK beta (Homo sapiens) (UniProt Q9Y5S2). The following applies: at 0.1 µM.
Assay [14] shares this target. The settings on record: at 1 µM.
Assay [15] deals with Ribosomal protein S6 kinase alpha-5 (Homo sapiens) (UniProt O75582). The settings on record: at 0.1 µM.
Assay [16] shares this target. The following applies: at 1 µM.
Assay [17] has as its target Ribosomal protein S6 kinase alpha-4 (Homo sapiens) (UniProt O75676). The settings on record: at 0.1 µM.
For assay [18] the target is unchanged. The settings on record: at 1 µM.
Assay [19] has as its target Ribosomal protein S6 kinase beta-1 (Homo sapiens) (UniProt P23443). The following applies: at 0.1 µM.
Assay [20] shares this target. The settings on record: at 1 µM.

Where “and” joins values, the source holds several entries; their conditions need not be identical. Equal entries are not always repeated.

For orientation: inhibition means the drop in the measured response relative to a control, in per cent.

Chain of Serine/threonine-protein kinase MRCK beta (Homo sapiens) (Q9Y5S2 whole entry): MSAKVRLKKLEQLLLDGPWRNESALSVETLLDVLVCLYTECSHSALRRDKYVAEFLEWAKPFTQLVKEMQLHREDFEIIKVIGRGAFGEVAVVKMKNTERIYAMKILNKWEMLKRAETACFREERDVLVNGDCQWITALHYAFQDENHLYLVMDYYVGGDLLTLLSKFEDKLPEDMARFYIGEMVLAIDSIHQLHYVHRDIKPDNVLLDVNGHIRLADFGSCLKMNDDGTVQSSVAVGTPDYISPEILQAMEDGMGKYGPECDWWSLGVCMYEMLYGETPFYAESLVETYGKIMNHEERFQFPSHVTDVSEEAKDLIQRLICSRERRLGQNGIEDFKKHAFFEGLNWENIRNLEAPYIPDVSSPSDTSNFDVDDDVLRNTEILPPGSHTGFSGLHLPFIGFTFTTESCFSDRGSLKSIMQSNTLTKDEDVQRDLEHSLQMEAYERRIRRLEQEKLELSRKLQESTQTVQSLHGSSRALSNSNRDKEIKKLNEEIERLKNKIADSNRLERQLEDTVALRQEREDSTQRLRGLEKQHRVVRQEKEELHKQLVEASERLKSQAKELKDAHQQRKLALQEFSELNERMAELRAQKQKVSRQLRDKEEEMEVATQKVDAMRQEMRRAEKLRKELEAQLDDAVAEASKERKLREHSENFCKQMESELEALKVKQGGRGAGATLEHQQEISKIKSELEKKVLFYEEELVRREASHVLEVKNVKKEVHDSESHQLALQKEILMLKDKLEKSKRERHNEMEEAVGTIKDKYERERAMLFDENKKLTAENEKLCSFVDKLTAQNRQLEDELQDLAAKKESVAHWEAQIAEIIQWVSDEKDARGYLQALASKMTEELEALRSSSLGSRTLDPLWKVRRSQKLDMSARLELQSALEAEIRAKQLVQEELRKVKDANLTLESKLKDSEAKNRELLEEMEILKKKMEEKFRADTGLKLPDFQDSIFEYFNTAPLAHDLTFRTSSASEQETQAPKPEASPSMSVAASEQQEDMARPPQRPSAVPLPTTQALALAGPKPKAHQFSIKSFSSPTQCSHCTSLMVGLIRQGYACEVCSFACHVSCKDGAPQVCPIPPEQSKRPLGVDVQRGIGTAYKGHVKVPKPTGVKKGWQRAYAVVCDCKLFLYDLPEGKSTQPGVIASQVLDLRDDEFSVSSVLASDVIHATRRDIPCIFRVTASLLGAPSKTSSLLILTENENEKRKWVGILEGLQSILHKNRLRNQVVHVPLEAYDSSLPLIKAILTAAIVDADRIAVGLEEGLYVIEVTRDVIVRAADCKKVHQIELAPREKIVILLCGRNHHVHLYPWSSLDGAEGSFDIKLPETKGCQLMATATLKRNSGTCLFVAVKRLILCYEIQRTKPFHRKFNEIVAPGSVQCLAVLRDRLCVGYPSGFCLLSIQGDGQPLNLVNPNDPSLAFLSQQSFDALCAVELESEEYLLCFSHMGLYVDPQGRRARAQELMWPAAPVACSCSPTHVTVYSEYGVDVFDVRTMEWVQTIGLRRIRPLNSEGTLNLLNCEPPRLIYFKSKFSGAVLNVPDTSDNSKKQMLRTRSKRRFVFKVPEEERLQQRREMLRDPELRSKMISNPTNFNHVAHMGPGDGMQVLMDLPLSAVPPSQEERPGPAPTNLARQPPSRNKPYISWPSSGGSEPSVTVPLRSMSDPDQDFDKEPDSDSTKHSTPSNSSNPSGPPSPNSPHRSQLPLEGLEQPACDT
Chain of Serine/threonine-protein kinase MRCK alpha (Homo sapiens) (Q5VT25 whole entry): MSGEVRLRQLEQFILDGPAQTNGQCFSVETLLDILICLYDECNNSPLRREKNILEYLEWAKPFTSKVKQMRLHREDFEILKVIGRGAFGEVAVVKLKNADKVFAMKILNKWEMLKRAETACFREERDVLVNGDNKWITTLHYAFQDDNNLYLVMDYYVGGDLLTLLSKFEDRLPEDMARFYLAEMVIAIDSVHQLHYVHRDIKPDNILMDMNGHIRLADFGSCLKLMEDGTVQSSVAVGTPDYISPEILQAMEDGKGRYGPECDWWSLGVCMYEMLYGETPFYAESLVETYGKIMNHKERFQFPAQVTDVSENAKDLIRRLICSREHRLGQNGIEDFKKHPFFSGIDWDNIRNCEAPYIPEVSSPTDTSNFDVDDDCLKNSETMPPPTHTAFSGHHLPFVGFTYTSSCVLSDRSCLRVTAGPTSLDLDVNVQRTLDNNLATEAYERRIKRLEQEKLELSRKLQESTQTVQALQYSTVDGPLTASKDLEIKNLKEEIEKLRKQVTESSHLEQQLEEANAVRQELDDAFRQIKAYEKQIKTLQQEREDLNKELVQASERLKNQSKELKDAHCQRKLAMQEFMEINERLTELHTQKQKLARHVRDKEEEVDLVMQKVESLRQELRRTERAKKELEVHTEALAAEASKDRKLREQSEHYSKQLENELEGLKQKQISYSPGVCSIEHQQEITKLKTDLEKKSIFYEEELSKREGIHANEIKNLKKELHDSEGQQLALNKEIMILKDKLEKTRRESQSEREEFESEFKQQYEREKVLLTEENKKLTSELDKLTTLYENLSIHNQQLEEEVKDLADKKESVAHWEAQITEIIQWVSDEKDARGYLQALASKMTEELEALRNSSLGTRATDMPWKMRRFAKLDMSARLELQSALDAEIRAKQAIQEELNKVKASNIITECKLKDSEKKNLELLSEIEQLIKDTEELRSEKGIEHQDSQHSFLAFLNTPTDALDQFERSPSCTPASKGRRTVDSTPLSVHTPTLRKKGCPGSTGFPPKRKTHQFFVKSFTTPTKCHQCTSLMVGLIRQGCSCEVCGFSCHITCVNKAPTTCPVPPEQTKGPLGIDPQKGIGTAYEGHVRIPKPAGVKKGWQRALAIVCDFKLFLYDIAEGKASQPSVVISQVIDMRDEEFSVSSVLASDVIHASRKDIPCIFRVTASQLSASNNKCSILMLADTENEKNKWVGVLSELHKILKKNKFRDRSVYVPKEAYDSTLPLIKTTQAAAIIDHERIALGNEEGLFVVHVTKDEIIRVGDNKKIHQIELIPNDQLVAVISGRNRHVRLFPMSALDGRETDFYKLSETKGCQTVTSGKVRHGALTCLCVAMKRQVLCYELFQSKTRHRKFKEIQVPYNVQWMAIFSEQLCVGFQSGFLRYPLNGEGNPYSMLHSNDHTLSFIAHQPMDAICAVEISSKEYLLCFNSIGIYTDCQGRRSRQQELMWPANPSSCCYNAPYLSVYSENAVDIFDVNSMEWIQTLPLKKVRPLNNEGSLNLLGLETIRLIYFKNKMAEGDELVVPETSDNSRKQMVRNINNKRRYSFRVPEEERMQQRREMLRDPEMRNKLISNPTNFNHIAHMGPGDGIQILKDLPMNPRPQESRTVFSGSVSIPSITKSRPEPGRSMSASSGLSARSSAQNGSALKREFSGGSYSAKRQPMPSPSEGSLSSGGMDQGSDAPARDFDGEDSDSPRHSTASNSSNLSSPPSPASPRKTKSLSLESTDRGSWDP
Chain of RAC-alpha serine/threonine-protein kinase (Homo sapiens) (P31749 whole entry): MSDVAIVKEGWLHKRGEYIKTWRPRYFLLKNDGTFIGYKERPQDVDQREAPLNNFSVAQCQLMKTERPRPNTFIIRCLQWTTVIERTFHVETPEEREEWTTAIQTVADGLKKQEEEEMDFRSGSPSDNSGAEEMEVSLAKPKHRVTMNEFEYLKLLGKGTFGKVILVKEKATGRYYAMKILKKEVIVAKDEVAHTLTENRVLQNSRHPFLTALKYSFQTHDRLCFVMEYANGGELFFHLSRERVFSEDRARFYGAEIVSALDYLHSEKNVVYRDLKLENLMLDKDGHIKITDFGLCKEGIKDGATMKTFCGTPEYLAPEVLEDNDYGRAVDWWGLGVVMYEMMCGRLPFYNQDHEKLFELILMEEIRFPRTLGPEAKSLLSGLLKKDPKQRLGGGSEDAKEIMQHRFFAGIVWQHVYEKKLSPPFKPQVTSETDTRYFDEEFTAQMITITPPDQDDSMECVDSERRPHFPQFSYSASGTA
Chain of RAC-beta serine/threonine-protein kinase (Homo sapiens) (P31751 whole entry): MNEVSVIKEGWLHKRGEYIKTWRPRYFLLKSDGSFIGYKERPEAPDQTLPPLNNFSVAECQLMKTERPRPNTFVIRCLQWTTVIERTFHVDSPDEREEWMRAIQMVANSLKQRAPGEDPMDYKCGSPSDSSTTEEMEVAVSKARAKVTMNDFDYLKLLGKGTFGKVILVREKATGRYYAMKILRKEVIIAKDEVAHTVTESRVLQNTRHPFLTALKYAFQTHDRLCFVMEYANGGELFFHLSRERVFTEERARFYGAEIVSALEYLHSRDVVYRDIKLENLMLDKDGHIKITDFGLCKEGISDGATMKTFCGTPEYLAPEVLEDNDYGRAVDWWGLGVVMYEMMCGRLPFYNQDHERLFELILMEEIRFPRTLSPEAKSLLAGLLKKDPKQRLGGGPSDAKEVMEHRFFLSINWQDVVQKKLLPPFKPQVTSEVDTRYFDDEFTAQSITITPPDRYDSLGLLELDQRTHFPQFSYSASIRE

Consider `CC1=C(C(=O)Nc2ccc3[nH]nc(C)c3c2)C(c2ccc(C(F)(F)F)cc2)CC(=O)N1` (stereo not given), for which the inhibition in assay [1] is 1.17%; in [2], 1.18%; in assay [3] it was 0.84%; in assay [4], 1.11%; in assay [5], 0.54%; in assay [6] it was 2.53%. In addition, the inhibition is 3.68% in assay [7]; 14.7% in assay [8]; 0.8% in assay [9]; -5% in [10]; 1.9% in [11]; 17.1% in assay [12]. The inhibition in assay [13] turned out to be 5.5%; in [14], 37.4%; in assay [15], 6.02%; in assay [16], 28.8%; in assay [17], 1.31%; in [18], 11.5%. Moreover, the inhibition in assay [19] amounted to 1.6%; in assay [20], 9.4%.

On to `FC(F)(F)CNc1nccc(-c2cnn3ncccc23)n1`, for which the inhibition was 0.05% in assay [1]; 0.65% in assay [2]; 1.43% in [3]; 0.42% in assay [4]; 0.5% in assay [5]; 1.33% in [6]. Further, the inhibition in [7] was -2.66%; in assay [8], -0.41%; in assay [9], 3.21%; in [10], 0.87%; in assay [11] it was -2.84%; in assay [12], -3.89%. Besides, the inhibition in [13] is -0.09%; in assay [14] it was -0.68%; in [15], 1.98%; in assay [16], 1.09%; in assay [17] it was 2.33%; in [18], 1.58%. Further, the inhibition in [19] turned out to be 0.49%; in assay [20], 0.86%.

For the compound `CCN1CCC(C(=O)Nc2n[nH]c3nnc(-c4cccc(F)c4F)cc23)CC1`, the inhibition was -0.41% in [1]; -1.03% in [2]; -1.1% in assay [3]; -0.35% in assay [4]; -1.17% in assay [5]; 2.44% in [6]. For the same compound, the inhibition was -2.23% in assay [7]; 1.97% in [8]; 3.51% in assay [9]; -1.02% in [10]; -1.78% in assay [11]; 1.74% in assay [12]. Besides, the inhibition in assay [13] was 0.8%; in assay [14] it was -0.36%; in [15], -1.22%; in [16], -2.44%; in assay [17], 0.41%; in [18], 0.26%. Besides, the inhibition in assay [19] was -0.22%; in [20], -1.27%.

For `c1ccc(-c2n[nH]cc2-c2ccnc(-c3ccc(OCCn4ccnc4)cc3)c2)nc1`, the inhibition in [1] was -1.55%; in assay [2] it was 0.14%; in assay [3] it was -0.98%; in [4], 0.73%; in [5] it was -0.34%; in assay [6], 1.01%. Besides, the inhibition in [7] is 1.73%; in assay [8], 4.13%; in assay [9], -0.12%; in assay [10] it was 4.02%; in assay [11], -0.22%; in assay [12], -0.54%. Also, the inhibition in assay [13] was 1.02%; in [14] it was 2.11%; in assay [15] it was -4.46%; in [16], -0.29%; in assay [17], 0.76%; in assay [18] it was 3.98%. Also, the inhibition in [19] came to 0.32%; in assay [20], 0.33%.

On to `CS(=O)(=O)CCNCc1ccc(-c2ccc3ncnc(Nc4ccc(OCc5ccccc5)cc4)c3c2)o1`, for which the inhibition in [1] stood at 0.6%; in assay [2] it was 0.62%; in assay [3] it was 0.5%; in assay [4], 1.64%; in assay [5], 0.25%; in [6], 2%. The inhibition was 3.01% in assay [7]; 3.33% in assay [8]; 4.51% in assay [9]; 4.87% in assay [10]; -0.82% in assay [11]; -2.61% in assay [12]. The inhibition in [13] amounted to 0.05%; in [14], 1.22%; in [15], 1.86%; in assay [16] it was 0.66%; in assay [17], 3.06%; in [18] it was 2.56%. Further, the inhibition in assay [19] worked out at 1.52%; in assay [20], 2.62%.

`NS(=O)(=O)c1cccc(N/C=C2\C(=O)Nc3ccccc32)c1`: the inhibition in assay [1] turned out to be 0.57%; in [2] it was 0.97%; in assay [3], 1.32%; in assay [4] it was 1.98%; in [5], 1.37%; in assay [6] it was 0.33%. Moreover, the inhibition in assay [7] turned out to be 3.98%; in assay [8], 11.5%; in [9], 2.36%; in assay [10], 9.13%; in [11], 0.02%; in assay [12], 0.03%. The inhibition in assay [13] worked out at 0.57%; in assay [14], 2.14%; in assay [15], 10.2%; in assay [16], 14.8%; in assay [17], 2.95%; in assay [18], 18.6%. For the same compound, the inhibition worked out at 2.13% in assay [19] and 8% in assay [20].

For `c1cnn2ncc(-c3ccnc(NCCCN4CCOCC4)n3)c2c1`, the inhibition in [1] is 0.48%; in assay [2] it was 0.29%; in assay [3], 1.29%; in assay [4] it was 1.85%; in assay [5] it was 1.38%; in [6] it was 1.68%. Besides, the inhibition in assay [7] is 4.92%; in assay [8], 3.86%; in assay [9], 20.1%; in [10], 15.5%; in [11] it was -0.89%; in assay [12] it was -2.56%. Further, the inhibition in assay [13] worked out at 0.55%; in assay [14], 3.84%; in assay [15] it was 6.61%; in [16] it was 6.41%; in [17] it was 5.88%; in assay [18] it was 7.41%. Moreover, the inhibition in assay [19] amounted to 2.05%; in assay [20], 2.73%.

For the compound `COC(=O)Nc1nc2ccc(Oc3ccc(NC(=O)Nc4cc(C(F)(F)F)ccc4F)cc3)cc2s1`, the inhibition was -0.37% in assay [1]; -0.66% in assay [2]; -0.14% in [3]; -0.64% in [4]; 1.34% in assay [5]; -0.4% in assay [6]. Moreover, the inhibition in assay [7] was -1.28%; in assay [8], -1.53%; in assay [9], -0.68%; in assay [10] it was 6.1%; in [11] it was -0.38%; in [12], -1.54%. Also, the inhibition in assay [13] is 0.73%; in [14], 1.68%; in assay [15], 0.52%; in [16], 0.93%; in assay [17], 1.67%; in [18] it was 2.86%. Besides, the inhibition came out at 6.33% in assay [19] and 23.2% in [20].

With `CCCNc1cccc(-n2ncc3c(N/N=C/c4ccncc4)ncnc32)c1`, the inhibition is 0.34% in assay [1]; -0.51% in assay [2]; 0.22% in [3]; -0.08% in assay [4]; -0.05% in assay [5]; -1.08% in [6]. Further, the inhibition was 3.49% in assay [7]; 3.97% in assay [8]; 2.68% in assay [9]; 4.45% in [10]; 1.31% in assay [11]; 5.18% in [12]. For the same compound, the inhibition is -0.11% in [13]; 0.92% in [14]; -4.25% in [15]; -2.6% in [16]; 1.74% in [17]; 2.6% in assay [18]. The figures for the inhibition in assay [19] and in [20] were 1.2% and 8.74%, respectively.

With `CN1CCC(C(=O)Nc2n[nH]c3nc(-c4ccc(O)cc4)c(Br)cc23)CC1`, the inhibition in assay [1] was -3.78% and 0.82%; in [2] it was -3.1% and -0.05%; in assay [3], -1.35% and 0.28%; in assay [4], -1.57% and 1.31%; in [5] it was -2.51% and 0.97%; in [6] it was -0.95% and 3.11%. Besides, the inhibition in assay [7] was 8.47% and 0.32%; in assay [8], 20.1% and 5.9%; in assay [9] it was 5.9% and 4.12%; in assay [10], 16.7% and -0.01%; in [11], 2.05% and 4.4%; in [12], 21.6% and 19.5%. The inhibition in assay [13] was 1.99% and 0.84%; in [14], 12.8% and 12.7%; in [15], 1.62% and 0.25%; in assay [16] it was 3.91% and 1.49%; in [17] it was 2.85% and 1.78%; in [18] it was 5.51% and 1.19%. Further, the inhibition in assay [19] was 0.96% and -0.21%; in [20], 2.58% and -0.02%.

Consider `Cc1ccc(-c2cc3c(NC(=O)C4CC4)ncnc3o2)cc1`, for which the inhibition in [1] is 0.96%; in assay [2] it was 1.39%; in assay [3] it was 1.6%; in assay [4], 1.7%; in [5] it was 3.51%; in assay [6], 2.62%. Moreover, the inhibition in assay [7] was 3.77%; in [8] it was -1.16%; in assay [9] it was 4%; in assay [10], 1.88%; in assay [11], -0.24%; in [12] it was 0.37%. Further, the inhibition in assay [13] turned out to be 1.15%; in assay [14], 1.58%; in [15], 3.67%; in assay [16], 3.15%; in assay [17] it was 2.15%; in [18], 4.27%. Besides, the values for the inhibition in assay [19] and in assay [20] were 2.29% and 1.52%, respectively.

Take `NS(=O)(=O)c1ccc(N/N=C2\C(=O)Nc3cccc(CCc4ccncc4)c32)cc1`: the inhibition in assay [1] was 0.52%; in assay [2], 0.04%; in [3], -0.35%; in assay [4], 0.27%; in assay [5], 0.45%; in [6] it was 1.65%. The inhibition is 0.11% in assay [7]; 1.61% in [8]; 7.3% in assay [9]; 5.05% in assay [10]; -0.78% in assay [11]; -0.69% in assay [12]. The inhibition was 0.54% in assay [13]; 0.31% in assay [14]; -0.75% in assay [15]; -0.48% in [16]; 0.37% in assay [17]; 2.61% in [18]. For the same compound, the inhibition in [19] is 0.08%; in assay [20] it was -0.48%.

These data come from ChEMBL document CHEMBL1961873, “Compounds: GSK PKIS; Assays: Nanosyn kinase panel” (2012).
